# Laboratory results taken from PubChem BioAssay (EPA / NIEHS).
# The source made the active and inactive calls. Rule for the calls: active = hit-call score of the fitted dose curve at least 0.9, where 1 is the maximum; inactive = score below 0.9.
# Read-out: Human Leukocyte Antigen - DR isotype (HLADR), HLA-DRA (gene 3122)
# Experiment: BSK_3C_HLADR: BioMAP Diversity Plus: 3C Assay for Human Leukocyte Antigen - DR isotype (HLADR) Biomarker Activity (AID 2283019)
# Conditions: primary human endothelial cells (HUVEC); actives raise or lower the signal
# Protocol: BSK_3C is a cell-based, multiplexed-readout assay that uses umbilical vein endothelium, a human vascular primary cell, with measurements taken at 24 hours after chemical dosing in a 96-well plate.BSK_3C_HLADR is an assay component measured in the BSK_3C assay. It measures HLA-DR antibody related to regulation of gene expression using ELISA technology.Data from the assay component BSK_3C_HLADR was analyzed into 1 assay endpoint. This assay endpoint, BSK_3C_HLADR, was analyzed with bidirectional fitting relative to DMSO as the negative control and baseline of activity. Using a type of binding reporter, gain or loss-of-signal activity can be used to understand changes in the signaling as they relate to the gene HLA-DRA. Furthermore, this assay endpoint can be referred to as a primary readout, because this assay has produced multiple assay endpoints where this one serves a signaling function. To generalize the intended target to other relatable targets, this assay endpoint is annotated to the cell adhesion molecules intended target family, where the subfamily is MHC Class II.
# The levels of cell surface (or secreted, indicated by the prefix "s") biomarker endpoints were measured by ELISA. Overt cytotoxicity to cells in confluent adherent cultures (all systems other than the BT system) was assessed by measuring total protein levels using sulforhodamine B (SRB) staining in parallel cultures at the time of biomarker measurements, indicated as SRB endpoints. For proliferation assays for adherent cell types, individual cell types are cultured at sub-confluence and relative cell numbers quantified by SRB staining at time points optimized for each system (48 h: 3C and CASM3C systems; 72 h: BT and HDF3CGF systems; 96 h: SAg system). SRB was performed by staining cells with 0.1% SRB after fixation with 10% TCA and reading wells at 560 nm.Viability and proliferation of PBMC (T cells) was quantified by Alamar Blue reduction for the SAg and BT systems. For PBMC viability (referred to as PBMC Cytotoxicity within the assay endpoint names), cells were plated (75,000/well in a 96-well plate) and then chemical samples added for 1 h before addition of activators, SEB and TSST-1 (20 ng/mL final concentration each). Cells were incubated for 90 h. Then, Alamar Blue (20 uL/well) (Invitrogen, Cat DAL1100) was added for 6 h, and the plates were read with a fluorescence microplate reader at 546/580 nm (excitation/emission). For PBMC proliferation, cells were plated and activated as above but incubated for only 16 h prior to addition of Alamar Blue. Plates were read after 6 h.
SMILES,outcome,AC50
O=C(Cl)c1c(Cl)c(Cl)c(C(=O)Cl)c(Cl)c1Cl,inactive,
CCCCCC1=CCCC1=O,,20 µM (active)
O=C1CCCCCCCCCCC1,inactive,
O=C(O)C(F)(F)C(F)(F)C(F)(F)C(F)(F)C(=O)O,inactive,
COc1ccc(C(=O)c2ccccc2)c(O)c1,,27.8 µM (active)
CC1(C)CC(O)CC(C)(C)N1[O],inactive,
Clc1cc(Cl)c(Cl)c(Cl)c1Cl,,20 µM (active)
CCCCCCOC(=O)CCCCC(=O)OCCCCCC,inactive,
C=CC(=O)OCCCCCCOC(=O)C=C,,4.69 µM (active)
CC/C=C\C/C=C\C/C=C\CCCCCCCC(=O)OC,,10.7 µM (active)
CCc1cccc(C)c1N(C(=O)CS(=O)(=O)O)C(C)COC (stereo not given),inactive,
CC/C=C\CCOC(=O)c1ccccc1O,,33.1 µM (active)
COC(OC)(C(=O)c1ccccc1)c1ccccc1,inactive,
CC1=CC=C(C(C)C)CC1,inactive,
CCN1CN(CC)CN(CC)C1,,20 µM (active)
C[N+](C)(C)CCCNS(=O)(=O)C(F)(F)C(F)(F)C(F)(F)C(F)(F)C(F)(F)C(F)(F)C(F)(F)C(F)(F)F,inactive,
CCNc1nc(NC(C)(C)C)nc(OC)n1,inactive,
C=CC(=O)OCCCCCCCC(C)C,inactive,
CC=C(C)C=CC=C(C)C,,20 µM (active)
CC(C)c1cccc(C(C)C)c1N,,38.2 µM (active)

SMILES,outcome,AC50
CCOC(=O)C1=NOC(c2ccccc2)(c2ccccc2)C1,inactive,
C=CCCCCCCCCC=O,inactive,
C=CC(=O)OCC(C)OCC(C)OCC(C)OC(=O)C=C (stereo not given),,8.55 µM (active)
CC(c1cc(C(C)(C)C)cc(C(C)(C)C)c1O)c1cc(C(C)(C)C)cc(C(C)(C)C)c1O,inactive,
C1CNCCN1,inactive,
Oc1c(Cl)cc(Cl)c(Cl)c1Cl,,25 µM (active)
O=C(Oc1ccccc1)c1ccccc1C(=O)Oc1ccccc1,,20 µM (active)
CC(CCC(=O)O)(c1ccc(O)cc1)c1ccc(O)cc1,inactive,
CCCC(C)C(=O)OCC (stereo not given),inactive,
Nc1nc(N)nc(-c2ccccc2)n1,inactive,
CC(C)C(=O)OCCc1ccccc1,inactive,
CC(C)[N+](C)(CCOC(=O)C1c2ccccc2Oc2ccccc21)C(C)C,inactive,
Fc1ccc(Br)cc1,inactive,
Oc1ccccc1Cc1ccccc1O,inactive,
Cc1ccc([N+](=O)[O-])cc1N,inactive,
Oc1ccc(/C=C/c2cc(O)cc(O)c2)cc1,,20 µM (active)
CC(Cl)COP(=O)(OCC(C)Cl)OCC(C)Cl (stereo not given),inactive,
CCOC(=O)/C=C\C(=O)OCC,,32.5 µM (active)
CCCCC1C(=O)N(c2ccccc2)N(c2ccccc2)C1=O,inactive,
CCCCCCCO,inactive,
